Assay outcomes: PubChem, several laboratories
The list is not random: actives were taken first. Their share in the collection is about 5.9%.
HSF1 activator: HSF-1 activators, primary screen, NIH3T3-HGL cells, MG132 stress, luminescence, single point. NIH3T3-HGL HSF-1 luciferase reporter, 8 h; 100% = twice DMSO control signal. activation, % at 9 µM. hit rate 1.7% among 300,000;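 active means mean replicate activation of at least 50% with a set share of replicates each reaching 50%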;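 further: 0% = median of the neutral control wells and 100% = twice that signal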
NR0B1 inh: DAX1 (NR0B1) inhibitors, primary screen, cell-based, HEK293, Gal4-DAX1, luciferase luminescence; HEK293 Gal4-DAX1 luciferase reporter; inhibition, % at 6.75 µM; hit rate 0.99% among 340,000;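 active means inhibition above the mean over all tested compounds plus 3 SD, cut at about 4.2% in these data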;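 further: 0% = DAX1-transfected cells with DMSO and 100% = empty-vector control cells with DMSO; inhibition shows as a rise in luminescence from relieved DAX1 repression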
HSF1 inhib: HSF1 inhibitors in luciferase reporter cells, primary screen, cell-based, NIH3T3, luminescence. NIH3T3-HGL HSE-luciferase, MG132-induced, luminescence 8 h; hits give low values. activity change, negative = inhibition, % at 7.5 µM (by protocol). hit rate 0.77% among 300,000. AID 2098, 2009;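 active means more than half of replicate wells show activity change below -50%, luminescence cut by over half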;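 further: luciferase reports HSF-1 transcriptional activity via heat shock element; 0% = median of DMSO wells and -100% = zero luminescence signal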
GAA850 FXN act: FXN promoter activators, primary screen, cell-based, luciferase luminescence, HEK293 lucGAA850. hit rate 0.56% among 360,000. activation, % at 6 µM. HEK293 lucGAA850 FXN promoter luciferase reporter, 24 h; percent of 10 µM SAHA response;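 active means activation above the average of all compounds screened plus 3 SD, cutoff fixed separately per campaign, cut at about 7.5% in these data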;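 further: 0% = DMSO wells and 100% = 10 µM SAHA wells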
AHR act: AHR activators, primary screen, cell-based, luminescence, luciferase reporter, human. Aryl hydrocarbon receptor (Homo sapiens), P35869. AHR-responsive luciferase reporter cells. activation, % at 5 µM. hit rate 2.5% among 320,000; in the data active means activation above about 47%;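 further: 0% = vehicle wells and 100% = reference agonist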
HSP90 inh: HSP90 inhibitors, primary screen, cell lysate, luminescence; AID 1789, 2009; Rabbit reticulocyte lysate, luciferase refolding luminescence, 3 h; inhibition, % at 5.6 µM; hit rate 0.91% among 290,000; Heat shock protein HSP 90 (rabbit reticulocyte lysate; luciferase refolding);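 active means inhibition above the screen-wide mean plus 3 SD, computed separately per campaign, cut at about 16% in these data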;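 further: 0% = DMSO wells and 100% = 60 µM geldanamycin wells; inhibitors lower the luminescence because luciferase stays unfolded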
HSP90 confirm: HSP90 inhibitors, confirmation, cell lysate, luminescence | shares compounds with HSP90 inh | rabbit reticulocyte lysate, luciferase refolding luminescence, 3 h | inhibition, % at 5.9 µM | hit rate 64% among 2,300; in the data active means inhibition above about 18%;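 further: 0% = vehicle wells and 100% = reference inhibitor wells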
luciferase ctr: firefly luciferase inhibitors, HSP90 counter-screen, confirmation, artefact control for HSP90 inhibitor project, biochemical, luminescence, triplicate; inhibition, % at 5.9 µM; purified native firefly luciferase; shares compounds with HSP90 inh; hit rate 48% among 2,300;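 active means inhibition above the mean inhibition of all tested sample wells plus 3 SD, cut at about 10% in these data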;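 further: 0% = DMSO with luciferase and 100% = wells lacking luciferase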
Target sequence (P08659 whole entry, looked up): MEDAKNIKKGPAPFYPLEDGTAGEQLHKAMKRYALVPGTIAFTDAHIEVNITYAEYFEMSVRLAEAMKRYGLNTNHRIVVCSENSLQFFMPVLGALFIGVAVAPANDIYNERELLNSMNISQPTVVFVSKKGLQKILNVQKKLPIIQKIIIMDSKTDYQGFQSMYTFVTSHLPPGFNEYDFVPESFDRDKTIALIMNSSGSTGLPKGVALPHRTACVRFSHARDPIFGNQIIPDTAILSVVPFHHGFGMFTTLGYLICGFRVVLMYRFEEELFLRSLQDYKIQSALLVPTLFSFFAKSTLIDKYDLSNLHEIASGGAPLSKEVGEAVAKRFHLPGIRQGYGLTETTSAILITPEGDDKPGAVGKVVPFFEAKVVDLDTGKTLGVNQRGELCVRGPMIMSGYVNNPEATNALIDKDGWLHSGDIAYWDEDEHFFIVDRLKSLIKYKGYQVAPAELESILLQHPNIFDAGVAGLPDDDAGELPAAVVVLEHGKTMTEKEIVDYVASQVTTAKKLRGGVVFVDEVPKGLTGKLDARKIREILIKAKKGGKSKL
* marks the source's active call; other numbers are inactive results; . = no result given.

SMILES	HSF1 activator	NR0B1 inh	HSF1 inhib	GAA850 FXN act	AHR act	HSP90 inh	HSP90 confirm	luciferase ctr
O=C(O)c1cccc(OCc2ccccc2Cl)c1	27.6	-0.3	2.5	2.0	8.7	27.6*	52.7*	27.2*
O=[N+]([O-])c1ccc(-c2ccc(C=Nc3cccc4ccccc34)o2)cc1	10.6	-0.3	0.7	3.5	42.5	18.4*	0.4	-7.6
COc1cc(OC)c(NC(=O)C(=O)CC(=O)c2ccc(C)cc2C)cc1Cl	22.1	2.4	-0.4	1.5	0.2	5.2	.	.
CC(C)(C)C(=O)Nc1ccc(-c2cn3ccsc3n2)cc1	25.1	-3.0	-7.0	-0.8	-3.3	29.0*	48.8*	32.6*
Fc1ccc(-n2nnc(-c3nccs3)n2)cc1	21.3	-0.2	21.4	0.0	3.1	19.8*	31.5*	24.6*
Oc1ccccc1C1=Nc2ncnn2C(c2ccc(F)cc2)C1 (stereo not given)	6.8	2.5	10.2	-1.6	24.8	.	.	.
O=C(Nc1nccs1)c1cn2ccccc2n1	.	0.4	.	2.6	61.8*	32.5*	54.1*	42.7*
O=C(c1cncc(Br)c1)N1CCc2ccccc2C1	5.9	-0.9	-4.9	-2.2	33.2	-2.4	.	.
O=C(NN=C1CCCC1)c1cccs1	36.3	3.1	25.9	3.7	17.3	-3.5	.	.
Cc1c(C(=O)O)cccc1-c1ccc(/C=C2\SC(=O)NC2=O)o1	1.9	-2.4	-10.3	0.8	-0.7	28.7*	39.3*	16.8*
CC(=O)Nc1ccc(/C=N/N2C(C)CCCC2C)cc1 (stereo not given)	7.7	-1.0	6.4	-0.1	1.0	3.2	.	.
Cc1ccc(NC(=O)N2CCc3ccccc32)cc1C	51.3*	-2.2	15.5	2.5	-4.5	18.4*	37.1*	16.6*
NS(=O)(=O)c1ccc(CCNC/C=C/c2ccccc2)cc1	-1.8	-0.9	-5.9	-0.6	-0.6	5.1	.	.
Cc1ccc(C(=O)Nc2ccc3c(c2)OCCO3)c(Cl)c1	-0.2	-4.8	-7.4	-5.7	-4.3	58.8*	75.3*	67.6*
COCC(C)N=C1NN=C(c2cc(C)n(Cc3ccccc3Cl)c2C)CS1 (stereo not given)	-16.1	-0.7	-4.9	0.7	7.5	34.2*	64.7*	54.8*
COC(=O)/C=C1\N/C(=N\c2nc(C)cc(C)n2)N(c2ccc(C)cc2)C1=O	3.5	-1.0	-3.9	1.4	5.4	2.6	.	.
O=C(CSc1ncn[nH]1)NCc1ccccc1Cl	-0.4	0.2	-3.9	1.9	0.7	-5.0	.	.
Cc1ccccc1Cn1nnc(-c2cccc(C(=O)O)c2)n1	-17.8	-1.8	-6.6	0.9	4.1	37.5*	53.7*	66.1*
O=C1c2ccccc2S(=O)(=O)N1Cc1nc2ccccc2s1	-25.5	-4.3	-23.0	-11.2	-2.9	37.1*	20.9*	-5.4
C[C@@H]1CN([C@@H](C)CO)C(=O)CCCn2nncc2CO[C@H]1CN(C)Cc1ccc(Oc2ccccc2)cc1	.	3.5	.	-1.6	.	.	.	.
COc1ccc(-c2ncncc2-c2ccc(Cl)cc2)c(O)c1	-8.6	-0.8	-8.7	-0.4	7.5	4.2	.	.
Cc1[nH]n(-c2ccccc2)c(=O)c1C(c1cccc([N+](=O)[O-])c1O)c1c(C)[nH]n(-c2ccccc2)c1=O	-0.5	-0.7	4.1	0.8	19.3	23.9*	-9.8	-4.2
COCC(=O)N1CCC(Oc2ccc(C(=O)N3C[C@H]4CC[C@H]3C4)cc2)CC1	-8.4	-0.3	-8.1	2.6	0.2	4.7	.	.
Cc1csc(NC(=O)C2COc3ccccc3O2)n1 (stereo not given)	38.9	-1.8	16.3	0.6	8.0	46.0*	62.6*	56.0*
O=C(Nc1ccc2ccccc2c1)c1ccc(Cl)cc1Cl	50.8*	0.2	13.5	0.0	-6.4	17.0*	37.1*	20.5*
SMILES	HSF1 activator	NR0B1 inh	HSF1 inhib	GAA850 FXN act	AHR act	HSP90 inh	HSP90 confirm	luciferase ctr
COc1ccc(N/C=C(\C#N)c2ccc(OCCCF)cc2)cc1	28.2	0.5	6.4	0.7	7.6	2.6	.	.
COc1ccc(C2C(C#N)=C(N)N(N(C)C)C3=C2C(=O)CC(C)(C)C3)cc1OC (stereo not given)	20.4	1.3	2.0	-0.9	0.4	2.6	.	.
Cn1cccc1/C=C1\CCc2ccccc2C1=O	-7.6	-3.8	-16.9	-1.9	20.7	39.2*	64.4*	66.9*
Cc1ccc(C(=O)Nc2ccc(N3CCN(C)CC3)cc2)cc1C	-56.1	4.7*	-51.4*	0.9	3.3	21.8*	29.4*	22.7*
O=C1C=C(c2ccc(-c3ccccc3)c(F)c2)C[C@@H](c2ccc3c(c2)OCO3)C1	.	2.5	.	0.7	3.3	.	.	.
c1ccc(OCc2nc3ccccc3[nH]2)cc1	31.5	2.6	12.9	4.5	-2.4	-1.0	.	.
Cc1cccc(NC(=S)N2CCN(c3ccccc3)CC2)c1	1.8	.	-1.7	0.0	-1.3	0.1	.	.
CC(C)(C)c1ccc(C(=O)Nc2ccc(C=C(C#N)C#N)cc2)cc1	-14.1	-1.7	-17.3	5.1	-6.1	39.2*	45.4*	-15.6
COC(=O)c1ccc(NC(=O)C(=O)c2cccn2C)cc1	60.7*	-2.8	20.0	1.6	9.7	25.7*	58.8*	42.2*
Cc1nnsc1S(=O)c1ccc(F)cc1 (stereo not given)	-9.7	-1.0	4.4	0.8	-0.2	23.9*	-6.4	-11.4
Cc1ccc2nsnc2c1NC(=O)c1cccnc1Cl	-5.1	1.6	-5.8	1.4	-0.2	-2.5	.	.
COc1cccc(Cn2cccc(NC(=O)NCc3ccccc3)c2=O)c1	-0.4	0.0	2.3	0.8	5.5	17.9*	2.4	-6.1
COc1ccc(S(=O)(=O)N2CCCCC2)cc1NC(=O)C1CC1C (stereo not given)	.	0.7	.	0.3	-0.5	.	.	.
